Our source for the Potency values is PubChem BioAssay (NCATS).

A short description of experiment [1]: qHTS for Inhibitors of the Functional Ribonucleoprotein Complex (vRNP) of Lassa (LASV) Arenavirus: LASV Primary Screen - GLuc reporter signal (AID 1347082; calls by dose curve; tested in HEK293 reporter line; further: series mostly up to about 57 µM; nearly all actives have a fitted effect of over 60% in size). (In general: In qHTS, concentration-response curves come from the screen itself.)
Experiment [2] can be described thus: qHTS for Inhibitors of the Functional Ribonucleoprotein Complex (vRNP) of Lassa (LASV) Arenavirus: Viability assay - alamar blue signal for LASV Primary Screen (AID 1347083; calls by dose curve; tested in HEK293 reporter line; further: nearly all actives have a fitted effect of over 80% in size; further: potency means the concentration at half of the fitted maximal effect).
The nature of experiment [3]: qHTS for Inhibitors of the Functional Ribonucleoprotein Complex (vRNP) of Lymphocytic Choriomeningitis Arenaviruses (LCMV): Viability assay - alamar blue signal for LCMV Primary Screen (AID 1347085; calls by dose curve; tested in HEK293 reporter line; further: nearly all actives have a fitted effect of over 80% in size; further: potency means the concentration at half of the fitted maximal effect).
The target of experiment [4] is Nucleoprotein (Lymphocytic choriomeningitis virus (strain Armstrong)) (UniProt P09992). Nature of the experiment: qHTS for Inhibitors of the Functional Ribonucleoprotein Complex (vRNP) of Lymphocytic Choriomeningitis Arenaviruses (LCMV): LCMV Primary Screen - GLuc reporter signal (AID 1347086). Further: series mostly up to about 57 µM; nearly all actives have a fitted effect of over 70% in size.

Molecules are shown by their SMILES. Records with an inconclusive call do not appear. Unmarked numbers belong to inactive results. Calls of active or inactive are those of the source. Unless noted, the call rests on the fitted dose curve.

Chain of Nucleoprotein (Lymphocytic choriomeningitis virus (strain Armstrong)) (P09992 whole entry, looked up): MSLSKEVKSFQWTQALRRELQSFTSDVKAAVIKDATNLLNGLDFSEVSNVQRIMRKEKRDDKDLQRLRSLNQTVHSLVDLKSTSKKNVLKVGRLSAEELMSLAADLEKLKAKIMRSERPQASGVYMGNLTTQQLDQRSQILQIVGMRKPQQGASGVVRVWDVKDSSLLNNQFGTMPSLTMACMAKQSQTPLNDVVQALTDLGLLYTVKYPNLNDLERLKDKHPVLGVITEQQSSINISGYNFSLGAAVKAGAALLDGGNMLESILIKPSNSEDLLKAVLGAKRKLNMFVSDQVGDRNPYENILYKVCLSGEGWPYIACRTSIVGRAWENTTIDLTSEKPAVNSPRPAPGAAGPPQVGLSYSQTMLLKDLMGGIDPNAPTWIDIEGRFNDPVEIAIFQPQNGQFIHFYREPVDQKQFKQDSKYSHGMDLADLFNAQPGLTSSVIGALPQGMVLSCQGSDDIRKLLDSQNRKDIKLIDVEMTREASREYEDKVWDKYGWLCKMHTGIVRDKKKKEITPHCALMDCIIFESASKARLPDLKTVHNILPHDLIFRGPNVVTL

For the molecule `CCCCCCC[C@@H](C/C=C/CCC(=O)N(C)C/C(=C/Cl)C/C(=C\C(=O)N1CC(OC)=CC1=O)OC)OC`, the Potency result in experiment [1], in experiment [2], in experiment [3] and in experiment [4] was “inactive” in each case.

In the case of `OC/C=C/c1ccccc1`, the Potency result in experiment [1], in experiment [2], in experiment [3] and in experiment [4] was “inactive” throughout.

For the molecule `CCCC(=O)OCc1ccccc1`, the Potency entry in experiment [1], in experiment [2], in experiment [3] and in experiment [4] was “inactive” throughout.

With `CC(C)C/C=C(\C=O)c1ccccc1`, the Potency entry in experiment [1], in experiment [2], in experiment [3] and in experiment [4] was “inactive” in each case.

Regarding `C/C=C(/C)C(=O)O[C@H]1CC(C)=CC(=O)[C@@]2(C)CC[C@@](O)(C(C)C)[C@H]12`, the Potency result in experiment [1], in experiment [2], in experiment [3] and in experiment [4] was “inactive” in each case.

With `COc1cc2c(c(OC)c1OC)-c1c(cc3c(c1OC)OCO3)C1OC2[C@@H](C)[C@H]1C` (stereo not given in full), the Potency result in experiment [1], in experiment [2], in experiment [3] and in experiment [4] was “inactive” throughout.

As for `CN1c2c(nc(N)[nH]c2=O)NCC1CNc1ccc(C(=O)NC(CCC(=O)O)C(=O)O)cc1` (stereo not given), the Potency entry in experiment [1], in experiment [2], in experiment [3] and in experiment [4] was “inactive” throughout.

Take `O[C@@H]1CCN2Cc3ccccc3N=C12`: the Potency result in experiment [1], in experiment [2], in experiment [3] and in experiment [4] was “inactive” throughout.

As for `CCCCCCCCCCCC(=O)c1c(O)cccc1O`, the Potency result in experiment [1], in experiment [2], in experiment [3] and in experiment [4] was “inactive” each time.

On to `Nc1nc2c(ncn2[C@@H]2O[C@H](COP(=O)(O)OP(=O)(O)O)[C@@H](O)[C@H]2O)c(=O)[nH]1`, for which the Potency entry in experiment [1], in experiment [2], in experiment [3] and in experiment [4] was “inactive” in each case.

`O=C(Nc1ccc(Br)cc1)C(c1ccccc1)c1ccccc1`: the Potency entry in experiment [1], in experiment [2], in experiment [3] and in experiment [4] was “inactive” throughout.

As to `N=C1SC(=Cc2ccc(-c3ccc4c(c3)C(=O)NC4=O)o2)C(=O)N1c1ccc(Br)cc1`, the Potency result in experiment [1], in experiment [2], in experiment [3] and in experiment [4] was “inactive” each time.

As to `C=C1CCC2C(C)(C)[C@@H](O)CC[C@@]2(C)[C@@H]1COc1ccc2ccc(=O)oc2c1` (stereo not given in full), the Potency result in experiment [1], in experiment [2], in experiment [3] and in experiment [4] was “inactive” in each case.

Consider `Cc1cc(Nc2nc(N[C@@H](C)c3ccc(F)cc3)c(C#N)cc2F)n[nH]1`, for which the Potency entry in experiment [1] and in experiment [4] was “inactive” in each case. The values for the Potency in experiment [2] and in experiment [3] were 4.85 µM (active) and 10.9 µM (active), respectively.

Take `COc1ccc(CO)cc1`: the Potency entry in experiment [1], in experiment [2], in experiment [3] and in experiment [4] was “inactive” throughout.

Turning to `COc1cc(C)cc(C(=O)O)c1C1=C(O)c2cccc(O)c2C(=O)C1=O`, the Potency entry in experiment [1], in experiment [2], in experiment [3] and in experiment [4] was “inactive” each time.

Turning to `CC(=O)O[C@H]1C[C@@]2(O)[C@@H](OC(=O)c3ccccc3)C3[C@@](C)([C@@H](O)C[C@H]4OC[C@@]34OC(C)=O)[C@@H](O)[C@H](OC(C)=O)C(=C1C)C2(C)C` (stereo not given in full), the Potency entry in experiment [1], in experiment [2], in experiment [3] and in experiment [4] was “inactive” in each case.

Regarding `CO[C@H]1[C@@H](OC)CC(OC2OC(CO)C(O)C(O)C2O)/C(=C\C#N)[C@@H]1O` (stereo not given in full), the Potency result in experiment [1], in experiment [2], in experiment [3] and in experiment [4] was “inactive” each time.

As for `C[C@@H]1C[C@H]2[C@@H]3C[C@H](F)C4=CC(=O)C=C[C@@]4(C)[C@]3(F)[C@H](O)C[C@]2(C)[C@@]1(O)C(=O)CO`, the Potency result in experiment [1], in experiment [2], in experiment [3] and in experiment [4] was “inactive” each time.

Take `CC(=O)c1ccccc1O`: the Potency entry in experiment [1], in experiment [2], in experiment [3] and in experiment [4] was “inactive” each time.

In the case of `CCN1CCC(n2cc(CNc3cc(Cl)c4ncc(C#N)c(Nc5ccc(F)c(Cl)c5)c4c3)nn2)CC1`, the Potency entry in experiment [1], in experiment [2], in experiment [3] and in experiment [4] was “inactive” throughout.

As to `CC1=C(O)C(=O)OC1C` (stereo not given), the Potency entry in experiment [1], in experiment [2], in experiment [3] and in experiment [4] was “inactive” in each case.

Turning to `C=C1CCC(OC(C)=O)C2(C)CCC3C(C)C(=O)OC3C12O` (stereo not given), the Potency entry in experiment [1], in experiment [2], in experiment [3] and in experiment [4] was “inactive” throughout.

With `C#CCCC/C(=C\C(=O)N(C)[C@H](C(=O)N(C)[C@H](C(=O)N(C)[C@H](C(=O)N(C)[C@H](C(N)=O)C(C)C)C(C)C)C(C)C)C(C)C)OC`, the Potency result in experiment [1], in experiment [2], in experiment [3] and in experiment [4] was “inactive” in each case.

As for `CC1(C)Oc2ccc3ccc(=O)oc3c2[C@@H](O)[C@H]1O`, the Potency entry in experiment [1], in experiment [2], in experiment [3] and in experiment [4] was “inactive” throughout.

As for `COc1cc2oc(=O)ccc2cc1[C@H](O)[C@@H](O)C(C)(C)O`, the Potency result in experiment [1], in experiment [2], in experiment [3] and in experiment [4] was “inactive” throughout.

In the case of `CC(C)CCCC(=O)O`, the Potency entry in experiment [1], in experiment [2], in experiment [3] and in experiment [4] was “inactive” each time.

For `COc1cc2c(cc1O)C(Cc1ccc(O)cc1)[N+](C)(C)CC2` (stereo not given), the Potency entry in experiment [1], in experiment [2], in experiment [3] and in experiment [4] was “inactive” throughout.

As for `Nc1ncnc2c1ncn2[C@H]1O[C@H](CO)[C@@H](O)[C@@H]1O`, the Potency entry in experiment [1], in experiment [2], in experiment [3] and in experiment [4] was “inactive” each time.

Consider `Cn1c(N2CCCCS2(=O)=O)nc(C(=O)NCc2ccc(F)cc2)c(O)c1=O`, for which the Potency entry in experiment [1], in experiment [2], in experiment [3] and in experiment [4] was “inactive” in each case.
